The values that follow come from publication PMC4242493, “Sequence specificity incompletely defines the genome-wide occupancy of Myc”.

Whole data set: some 33,000 sequences, median “normalized occupancy” near 0.075, cut for the highest 2% near 0.095. Many of the other results were omitted from the sample, so the highest values are more common in it than they were.

Chain of MaxL homodimer (P61244 whole entry): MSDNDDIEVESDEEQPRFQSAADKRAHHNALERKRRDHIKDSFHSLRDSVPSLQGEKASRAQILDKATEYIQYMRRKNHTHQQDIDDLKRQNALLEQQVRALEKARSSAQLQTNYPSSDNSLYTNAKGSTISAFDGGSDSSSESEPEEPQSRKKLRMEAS

The target in the experiment is MaxL homodimer (Homo sapiens, UniProt P61244 1-160). The experiment is described as follows: universal protein-binding microarray (PBM); PBS-based mixture, 10 nM His-tagged protein dimer, 2% milk, 200 ng/uL BSA, 50 ng/uL salmon testes DNA, 0.02% TX-100; detection with Alexa 488 anti-His antibody;; high values mean tight binding. To be noted: protein: recombinant; tags: C-terminal His-tag (pET21a); chain copies: 2; dsDNA, one strand shown. In outline:
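Agilent 4 x 44 K arrays carrying the 'all 10-mer' universal design were incubated with His-tagged protein dimer at 10 nM. Protein that bound was tagged using fluorophore-conjugated anti-His antibody at 10 ng/μL, and a GenePix 4400A scanned the arrays to give an intensity for every 8-mer. Each binding occupancy value expresses an intensity relative to the top-ranked intensity.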
Consider CACCTGGC, for which the binding signal worked out at 0.103 normalized occupancy.

Consider CTCATGGC, for which the binding signal was found to be 0.0965 normalized occupancy.

Take AACCCATG: the binding signal was 0.0961 normalized occupancy.

GACAAGCC: the binding signal came to 0.0728 normalized occupancy.

For the sequence ACGCTGTA, the binding signal amounted to 0.0841 normalized occupancy.

Turning to CATGCTCA, the binding signal was found to be 0.099 normalized occupancy.

Consider TAAATAAA, for which the binding signal is 0.0766 normalized occupancy.

As to ACCTAAAT, the binding signal came to 0.073 normalized occupancy.

On to CCATGCTA, for which the binding signal stood at 0.0945 normalized occupancy.

Take CTCTATGA: the binding signal came to 0.0732 normalized occupancy.

For AACGCGTC, the binding signal came to 0.0723 normalized occupancy.

Take AGTCATGA: the binding signal is 0.0829 normalized occupancy.

Consider GCATACCA, for which the binding signal is 0.0835 normalized occupancy.

GTACGTTA: the binding signal was 0.0781 normalized occupancy.

GCGTGTAC: the binding signal came to 0.1 normalized occupancy.

With AACATGGA, the binding signal is 0.0836 normalized occupancy.

Turning to AGAGTTTG, the binding signal was determined as 0.073 normalized occupancy.

On to GTATGGAA, for which the binding signal stood at 0.0836 normalized occupancy.

In the case of ACGTGACC, the binding signal is 0.103 normalized occupancy.

As for GAGAGCAC, the binding signal amounted to 0.0743 normalized occupancy.

Consider GCACGCCC, for which the binding signal stood at 0.0848 normalized occupancy.

With GTCGTGCA, the binding signal is 0.0855 normalized occupancy.

Consider AGCATGCG, for which the binding signal is 0.124 normalized occupancy.

As to CTCACTTC, the binding signal was 0.0734 normalized occupancy.

Turning to AGAGATTC, the binding signal stood at 0.0757 normalized occupancy.

In the case of CACGTTGC, the binding signal turned out to be 0.131 normalized occupancy.

AGGCATGA: the binding signal amounted to 0.091 normalized occupancy.

In the case of ACCTCGTC, the binding signal came out at 0.0738 normalized occupancy.

Take ACCTGTAA: the binding signal came out at 0.0823 normalized occupancy.

In the case of CATCAAGC, the binding signal was found to be 0.0726 normalized occupancy.

Turning to CCCACAGC, the binding signal came to 0.0741 normalized occupancy.

In the case of CGTTGCCA, the binding signal is 0.0801 normalized occupancy.

Consider CACTTCGC, for which the binding signal worked out at 0.0739 normalized occupancy.

Regarding AACGGTTG, the binding signal was found to be 0.0768 normalized occupancy.

For the sequence CGTGATCC, the binding signal amounted to 0.0811 normalized occupancy.

On to CACAAGAG, for which the binding signal amounted to 0.0792 normalized occupancy.

Regarding CATATGCC, the binding signal is 0.095 normalized occupancy.

On to GTACAAGA, for which the binding signal stood at 0.0806 normalized occupancy.

Regarding ACGCTGTG, the binding signal was 0.0735 normalized occupancy.

Take AACGCTGC: the binding signal is 0.0786 normalized occupancy.

On to AGCGCACG, for which the binding signal is 0.0877 normalized occupancy.

GATGACCA: the binding signal amounted to 0.0763 normalized occupancy.

ATGACGTG: the binding signal turned out to be 0.0885 normalized occupancy.

As for AACCACTA, the binding signal was 0.0774 normalized occupancy.

ATTGTAAC: the binding signal amounted to 0.0837 normalized occupancy.

With CGTGTATA, the binding signal came out at 0.0906 normalized occupancy.

In the case of GCATAAAA, the binding signal was found to be 0.0781 normalized occupancy.

CGTACGGC: the binding signal amounted to 0.0778 normalized occupancy.

AGCCATGA: the binding signal was determined as 0.0819 normalized occupancy.

As for CCGTGTTA, the binding signal worked out at 0.0848 normalized occupancy.

Regarding AATTTTTG, the binding signal came to 0.0733 normalized occupancy.

With CATCTCTA, the binding signal came to 0.0817 normalized occupancy.

With AGAGCGAG, the binding signal turned out to be 0.0719 normalized occupancy.

On to CCCATGCA, for which the binding signal was 0.0973 normalized occupancy.

Consider ACCATGGG, for which the binding signal was determined as 0.0927 normalized occupancy.

As to CCCATGGC, the binding signal is 0.0849 normalized occupancy.

For GTCGCTGA, the binding signal is 0.0755 normalized occupancy.

ACGTGTGC: the binding signal worked out at 0.109 normalized occupancy.

Turning to ATATGCCA, the binding signal is 0.0822 normalized occupancy.

On to ACGCACGA, for which the binding signal amounted to 0.091 normalized occupancy.

On to CACACGAC, for which the binding signal was 0.0877 normalized occupancy.

Consider CGCATGCA, for which the binding signal worked out at 0.122 normalized occupancy.

With AACGCGAG, the binding signal amounted to 0.0764 normalized occupancy.

For the sequence CCTCCATC, the binding signal stood at 0.0784 normalized occupancy.

Take ACGGATGC: the binding signal stood at 0.0722 normalized occupancy.

For CAAGGGAA, the binding signal was 0.0781 normalized occupancy.

For GCATGTAC, the binding signal came to 0.0973 normalized occupancy.

In the case of AGGACATA, the binding signal is 0.0758 normalized occupancy.

As to CCACGAGC, the binding signal amounted to 0.0889 normalized occupancy.

Regarding CAGACCCC, the binding signal was 0.085 normalized occupancy.

As for CACCTGGA, the binding signal is 0.0905 normalized occupancy.

Turning to CCACGCAA, the binding signal was determined as 0.0865 normalized occupancy.

Regarding AATACATG, the binding signal was determined as 0.0934 normalized occupancy.

GCCTGCCA: the binding signal is 0.072 normalized occupancy.

As to CGCGCGCC, the binding signal turned out to be 0.0783 normalized occupancy.

Consider CAGAACTA, for which the binding signal is 0.0728 normalized occupancy.

On to TACGAGGA, for which the binding signal was determined as 0.0793 normalized occupancy.

Consider CCATGATC, for which the binding signal amounted to 0.0848 normalized occupancy.

On to TCACGAGA, for which the binding signal was 0.0875 normalized occupancy.

Consider CCGTGTAA, for which the binding signal is 0.0797 normalized occupancy.

Turning to GACATGGC, the binding signal came to 0.0801 normalized occupancy.

In the case of GCACGTTA, the binding signal amounted to 0.104 normalized occupancy.

Consider AAGCATAA, for which the binding signal was 0.0767 normalized occupancy.

CCGCATGA: the binding signal turned out to be 0.113 normalized occupancy.

GCGTGTGA: the binding signal was found to be 0.0941 normalized occupancy.

Regarding AGCCCAAA, the binding signal came to 0.0722 normalized occupancy.

ATGGATGC: the binding signal was found to be 0.082 normalized occupancy.

Turning to GCGTGGAA, the binding signal stood at 0.106 normalized occupancy.

As to GAAAATCA, the binding signal is 0.0778 normalized occupancy.

AACGTGGT: the binding signal stood at 0.125 normalized occupancy.

As to CCACGGGG, the binding signal was found to be 0.097 normalized occupancy.

On to CGCATGAA, for which the binding signal was 0.0861 normalized occupancy.

Take AGAGGCGA: the binding signal came to 0.0756 normalized occupancy.

As for AAGTGATT, the binding signal is 0.0761 normalized occupancy.
